{"source": "PubChem BioAssay", "key": {"[1]": {"experiment": "hit retest on RPL19A-GFP reporter strain – cell-based, S. cerevisiae, flow cytometry, cherry picks, mother/daughter gates, confirmation (AID 2270;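 active = GFP response below 50% of the DMSO control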)", "details": "3 h, at 10 µM, stronger effect = lower value, 100 = same GFP as DMSO wells"}, "[2]": {"experiment": "yeast TOR pathway reporter LAP4-GFP change – cell-based, cherry picks, flow cytometry, mother/daughter gates, confirmation (AID 2271;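 active = GFP response above 150% of the DMSO control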;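 note: ratio of sample to DMSO plate mean so 100% equals DMSO level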)", "details": "S. cerevisiae LAP4-GFP strain, 3 h, at 10 µM, stronger effect = higher value"}, "[3]": {"experiment": "TOR pathway CIT2 reporter hit retest – S. cerevisiae, GFP fusion, cherry picks, mother/daughter gates, confirmation (AID 2274)", "details": "S. cerevisiae CIT2-GFP strain, flow cytometry, 3 h, at 10 µM, stronger effect = higher value"}, "[4]": {"experiment": "rapamycin-like changes in RPL19A-GFP expression – cell-based, S. cerevisiae, multiplex flow cytometry, primary screen (AID 1862; in the data active = percent of DMSO control GFP below about 86%;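 note: lower values mimic rapamycin by blocking the RPL19A rise seen in DMSO cells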)", "details": "S. cerevisiae RPL19A-GFP strain, flow cytometry fluorescence, 3 h; at 10 µM; stronger effect = lower value"}, "[5]": {"experiment": "TOR pathway GLN3 branch reporter MEP2-GFP changes – S. cerevisiae, multiplex flow cytometry, primary screen (AID 1867;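 active = GFP response, as percent of the DMSO control, above the screen-wide mean plus 3 SD, about 139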;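 note: median GFP channel fluorescence of barcode-gated MEP2-GFP cells measured by flow cytometry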)", "details": "S. cerevisiae MEP2-GFP strain, 3 h, at 10 µM, stronger effect = higher value"}, "[6]": {"experiment": "TOR pathway RTG branch CIT2 reporter changes – S. cerevisiae, GFP fusion, multiplex flow cytometry, primary screen (AID 1870;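 active = percent response above a set limit, the screen-wide mean plus 3 SD, cut at about 130% in these data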;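 note: barcoded CIT2-GFP strain pooled with four other GFP strains with rapamycin as positive control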)", "details": "S. cerevisiae CIT2-GFP expression, 3 h, at 10 µM, stronger effect = higher value"}, "[7]": {"experiment": "TOR pathway LAP4-GFP level changes – S. cerevisiae, multiplex flow cytometry, primary screen (AID 1873;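 active = GFP signal, as percent of the solvent control, above the screen mean plus 3 SD, about 149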)", "details": "S. cerevisiae LAP4-GFP expression, 3 h, at 10 µM, stronger effect = higher value"}, "[8]": {"experiment": "reduced mouse 2C T cell binding to pMHC/ICAM-1 vesicles – MLPCN validation set, flow cytometry, LFA-1/ICAM-1 modulator project, pilot screen (AID 2523;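 active = response below a set limit, under 55% cells CD8-positive and vesicle-bound, and CD8 cells' 90th-percentile brightness under 279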;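 for vesicle binding response: 100% = QL9-loaded vesicles with DMSO vehicle in the same plate row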)", "details": "2C mouse CD8+ T cells, at 7 µM, stronger effect = lower value; double positive events: measured here: CD8+/vesicle+ event percentage"}, "[9]": {"target": "Integrin beta-1 (Homo sapiens) + Integrin alpha-4 (Homo sapiens) (UniProt P13612+P05556)", "sequence (P05556 whole entry, looked up)": "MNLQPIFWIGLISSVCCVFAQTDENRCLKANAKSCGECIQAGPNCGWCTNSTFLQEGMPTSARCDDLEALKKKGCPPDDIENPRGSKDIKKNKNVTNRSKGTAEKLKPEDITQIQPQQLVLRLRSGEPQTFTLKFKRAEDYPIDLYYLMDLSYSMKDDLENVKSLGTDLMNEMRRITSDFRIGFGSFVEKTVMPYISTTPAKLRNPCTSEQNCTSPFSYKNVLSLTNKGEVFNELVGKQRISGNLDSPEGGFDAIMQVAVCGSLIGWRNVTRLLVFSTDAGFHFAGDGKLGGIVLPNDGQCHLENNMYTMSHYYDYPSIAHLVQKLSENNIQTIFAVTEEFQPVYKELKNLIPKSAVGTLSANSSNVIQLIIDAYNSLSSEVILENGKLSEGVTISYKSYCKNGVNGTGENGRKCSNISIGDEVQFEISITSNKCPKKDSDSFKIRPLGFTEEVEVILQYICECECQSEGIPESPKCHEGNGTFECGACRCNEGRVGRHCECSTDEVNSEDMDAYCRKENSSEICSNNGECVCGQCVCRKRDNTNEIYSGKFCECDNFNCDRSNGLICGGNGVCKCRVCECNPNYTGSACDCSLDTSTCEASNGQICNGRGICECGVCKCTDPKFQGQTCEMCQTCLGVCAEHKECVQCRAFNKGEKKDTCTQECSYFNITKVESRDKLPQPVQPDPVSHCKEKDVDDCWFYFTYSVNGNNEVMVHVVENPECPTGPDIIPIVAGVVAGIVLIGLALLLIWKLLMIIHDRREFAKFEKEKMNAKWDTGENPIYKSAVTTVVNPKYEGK", "sequence (P13612 whole entry, looked up)": "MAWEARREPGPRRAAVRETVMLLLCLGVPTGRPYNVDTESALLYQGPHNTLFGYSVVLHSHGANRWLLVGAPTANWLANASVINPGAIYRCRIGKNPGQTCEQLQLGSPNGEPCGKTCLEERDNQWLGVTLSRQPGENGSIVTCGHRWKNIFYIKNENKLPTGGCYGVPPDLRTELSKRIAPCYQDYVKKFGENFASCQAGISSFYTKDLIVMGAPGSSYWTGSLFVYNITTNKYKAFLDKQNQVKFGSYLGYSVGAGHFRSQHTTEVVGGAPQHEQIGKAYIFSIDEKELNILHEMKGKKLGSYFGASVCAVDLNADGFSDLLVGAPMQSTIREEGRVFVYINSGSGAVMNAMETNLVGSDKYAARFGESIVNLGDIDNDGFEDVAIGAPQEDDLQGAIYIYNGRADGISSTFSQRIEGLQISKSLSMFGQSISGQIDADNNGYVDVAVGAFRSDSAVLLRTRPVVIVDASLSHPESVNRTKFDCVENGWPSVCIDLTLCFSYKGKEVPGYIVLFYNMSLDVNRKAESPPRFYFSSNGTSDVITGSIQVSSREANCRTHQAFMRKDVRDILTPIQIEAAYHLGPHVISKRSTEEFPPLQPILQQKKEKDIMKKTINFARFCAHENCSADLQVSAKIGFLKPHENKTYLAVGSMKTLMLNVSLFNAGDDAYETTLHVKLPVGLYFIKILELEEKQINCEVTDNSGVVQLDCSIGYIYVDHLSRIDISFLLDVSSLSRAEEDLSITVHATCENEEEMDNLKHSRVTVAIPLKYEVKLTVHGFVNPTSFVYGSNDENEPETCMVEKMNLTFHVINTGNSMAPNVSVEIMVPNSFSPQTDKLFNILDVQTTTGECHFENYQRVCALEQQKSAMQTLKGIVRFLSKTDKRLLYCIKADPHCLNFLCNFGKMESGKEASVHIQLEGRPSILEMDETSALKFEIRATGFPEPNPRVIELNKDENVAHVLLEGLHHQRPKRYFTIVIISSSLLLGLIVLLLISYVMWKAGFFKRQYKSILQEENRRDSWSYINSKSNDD", "experiment": "alpha4beta1 integrin LIBS antibody binding reduction – U937 cells, HUTS-21 mAb, flow cytometry, validation set, VLA-4 allosteric modulator project, pilot screen (AID 2674;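 active = inhibition above 50%, about 3 SD of the validation set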;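 note: antibody binding induced by the VLA-4 ligand LDV present at three times its Kd; 0% = LDV ligand with antibody and no compound and 100% = antibody without LDV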)", "details": "HUTS-21 LIBS mAb binding, at 6.7 µM, stronger effect = higher value"}, "[10]": {"experiment": "calorie-restriction mimetic ROS inhibitors, yeast – validation compound set, pilot screen (AID 2706;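 active = superoxide response below 65% of plate, a cut near 3 SD across the whole screen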;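 note: yeast exposed to compound for one week at 30 degrees C before staining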)", "details": "S. cerevisiae aging, superoxide DHE fluorescence; at 10 µM; stronger effect = lower value"}, "[11]": {"target": "Beta-adrenergic receptor kinase 1 (Homo sapiens) (UniProt P25098)", "sequence (P25098 whole entry, looked up)": "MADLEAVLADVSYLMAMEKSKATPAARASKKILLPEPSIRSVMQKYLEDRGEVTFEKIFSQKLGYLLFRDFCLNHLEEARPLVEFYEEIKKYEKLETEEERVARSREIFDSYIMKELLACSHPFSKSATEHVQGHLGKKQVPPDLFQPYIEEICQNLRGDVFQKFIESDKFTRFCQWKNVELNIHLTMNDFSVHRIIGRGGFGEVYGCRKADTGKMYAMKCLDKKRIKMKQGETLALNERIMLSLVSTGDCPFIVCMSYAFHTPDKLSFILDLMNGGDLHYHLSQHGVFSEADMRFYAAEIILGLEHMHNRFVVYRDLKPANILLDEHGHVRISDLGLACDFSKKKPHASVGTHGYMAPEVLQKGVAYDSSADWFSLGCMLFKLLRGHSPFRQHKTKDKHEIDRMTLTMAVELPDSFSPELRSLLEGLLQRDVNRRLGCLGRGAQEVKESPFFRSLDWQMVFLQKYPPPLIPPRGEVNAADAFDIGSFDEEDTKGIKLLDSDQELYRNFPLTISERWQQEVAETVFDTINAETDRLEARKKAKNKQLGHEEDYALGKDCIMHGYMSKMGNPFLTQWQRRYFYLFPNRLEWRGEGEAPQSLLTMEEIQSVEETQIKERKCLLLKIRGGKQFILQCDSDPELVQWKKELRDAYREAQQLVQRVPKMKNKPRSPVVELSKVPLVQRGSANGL", "experiment": "GRK2 binders displacing RNA aptamer, biochemical, validation, human GRK2, bead flow cytometry (AID 488806;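 active = aptamer binding inhibition above 30%, about 3 SD of noise from non-fluorescent compounds; inactive = inhibition at or below 30%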)", "details": "bead-bound GRK2, FAM-aptamer displacement, at 10 µM, stronger effect = higher value"}, "[12]": {"target": "AP-2 complex subunit beta (Homo sapiens) (UniProt P63010)", "experiment": "beta-arrestin/AP2 interaction blockers – biochemical, validation set, GST-AP2 beads, flow cytometry, pilot screen (AID 504541;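 active = inhibition above 54%, about 3 SD of non-fluorescent compounds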;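 note: AP2 carries R879A mutation and is captured from E. coli lysate; 0% = DMSO wells and 100% = excess unlabeled arrestin peptide control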)", "details": "FITC arrestin peptide, at 10 µM, stronger effect = higher value"}, "[13]": {"experiment": "cytosolic pH regulators acting via V-ATPase – S. cerevisiae, pHLuorin, HTS validation (AID 504600; in the data active = response above about 15%;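 note: plate controls were DMSO for no effect and reference compound for full effect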)", "details": "V-ATPase proton transport, at 10 µM, stronger effect = higher value"}, "[14]": {"tested_on": "anti-desmoglein-3 scFv antibody binding to human DSG3", "experiment": "blockers of pathogenic pemphigus antibody–desmoglein-3 binding – biochemical, validation compound set, bead-based, flow cytometry, pilot screen (AID 588368;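 active = binding below the plate cutoff, the plate median minus 3 SD, with a reading above zero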;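 note: signal is the median channel fluorescence of bead-bound GFP antibody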)", "details": "Protein G beads, DSG3-Fc, scFv-GFP binding, at 10 µM, stronger effect = lower value"}, "[15]": {"tested_on": "Botulinum neurotoxin type F light chain protease (Clostridium botulinum)", "experiment": "Clostridium botulinum type F light chain protease inhibitors, microsphere substrate cleavage, validation (AID 588459; call rule not given here)", "details": "multiplex microsphere protease substrate cleavage assay, flow cytometry; at 10 µM; stronger effect = higher value"}, "[16]": {"target": "Botulinum neurotoxin type A (Clostridium botulinum) (UniProt P0DPI0)", "sequence (P0DPI0 whole entry, looked up)": "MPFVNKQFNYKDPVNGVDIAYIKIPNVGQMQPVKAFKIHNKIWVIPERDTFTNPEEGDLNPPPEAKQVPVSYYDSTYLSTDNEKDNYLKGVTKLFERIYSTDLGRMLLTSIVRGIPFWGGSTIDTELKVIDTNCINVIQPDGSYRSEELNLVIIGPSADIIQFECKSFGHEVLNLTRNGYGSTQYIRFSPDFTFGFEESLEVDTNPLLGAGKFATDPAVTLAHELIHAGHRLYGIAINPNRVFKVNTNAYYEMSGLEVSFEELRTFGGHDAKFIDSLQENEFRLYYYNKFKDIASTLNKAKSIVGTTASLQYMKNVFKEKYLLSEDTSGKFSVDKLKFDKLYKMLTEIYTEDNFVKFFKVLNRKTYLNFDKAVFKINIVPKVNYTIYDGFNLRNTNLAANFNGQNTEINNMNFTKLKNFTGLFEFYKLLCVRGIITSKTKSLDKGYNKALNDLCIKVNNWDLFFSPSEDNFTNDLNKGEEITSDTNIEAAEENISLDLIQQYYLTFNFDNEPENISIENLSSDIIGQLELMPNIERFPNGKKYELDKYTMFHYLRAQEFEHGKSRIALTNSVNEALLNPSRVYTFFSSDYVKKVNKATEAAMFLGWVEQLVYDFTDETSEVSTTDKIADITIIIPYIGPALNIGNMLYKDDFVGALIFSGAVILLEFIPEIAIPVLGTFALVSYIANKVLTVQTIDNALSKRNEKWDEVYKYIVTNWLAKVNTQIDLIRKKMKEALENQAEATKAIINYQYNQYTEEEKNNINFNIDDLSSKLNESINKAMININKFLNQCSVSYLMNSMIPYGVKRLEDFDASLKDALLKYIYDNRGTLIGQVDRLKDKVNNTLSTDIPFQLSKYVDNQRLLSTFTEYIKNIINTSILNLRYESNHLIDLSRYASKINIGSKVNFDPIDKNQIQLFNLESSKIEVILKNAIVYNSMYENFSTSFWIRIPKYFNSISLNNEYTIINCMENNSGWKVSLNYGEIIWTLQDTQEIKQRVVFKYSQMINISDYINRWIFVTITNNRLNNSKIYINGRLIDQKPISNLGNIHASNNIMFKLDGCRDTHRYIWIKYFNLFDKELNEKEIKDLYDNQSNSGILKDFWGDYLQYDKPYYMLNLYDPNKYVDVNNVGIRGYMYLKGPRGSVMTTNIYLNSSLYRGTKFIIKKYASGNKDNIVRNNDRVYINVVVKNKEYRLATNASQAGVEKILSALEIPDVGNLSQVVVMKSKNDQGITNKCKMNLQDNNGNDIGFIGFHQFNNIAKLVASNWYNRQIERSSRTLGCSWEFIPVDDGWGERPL", "experiment": "BoNT/A light chain protease inhibitors, biochemical, multiplex microsphere flow cytometry, validation set (AID 588460; call rule not given here)", "details": "at 10 µM, stronger effect = higher value"}, "[17]": {"target": "Lethal factor (Bacillus anthracis) (UniProt P15917)", "experiment": "Bacillus anthracis lethal factor inhibition, microsphere flow cytometry protease assay, validation at 10 µM (AID 588461; call rule not given here)", "details": "multiplex microsphere protease cleavage assay, stronger effect = higher value"}, "[18]": {"experiment": "Nile Red efflux blockade in pump-expressing yeast – validation compound set, multiplex, phenotypic, pilot screen (AID 588506;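 active = efflux inhibition above 0.42, the validation set average plus 4 SD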;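 note: Nile Red retained in cells so higher fluorescence means more efflux inhibition; 0 = negative control wells and 1 = enniatin B 25 µM full block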)", "details": "S. cerevisiae pump-expressing triplex, Nile Red efflux flow cytometry; at 10 µM; stronger effect = higher value"}, "[19]": {"target": "ATP-binding cassette sub-family B member 6 (Homo sapiens) (UniProt Q9NP58)", "sequence (Q9NP58 whole entry, looked up)": "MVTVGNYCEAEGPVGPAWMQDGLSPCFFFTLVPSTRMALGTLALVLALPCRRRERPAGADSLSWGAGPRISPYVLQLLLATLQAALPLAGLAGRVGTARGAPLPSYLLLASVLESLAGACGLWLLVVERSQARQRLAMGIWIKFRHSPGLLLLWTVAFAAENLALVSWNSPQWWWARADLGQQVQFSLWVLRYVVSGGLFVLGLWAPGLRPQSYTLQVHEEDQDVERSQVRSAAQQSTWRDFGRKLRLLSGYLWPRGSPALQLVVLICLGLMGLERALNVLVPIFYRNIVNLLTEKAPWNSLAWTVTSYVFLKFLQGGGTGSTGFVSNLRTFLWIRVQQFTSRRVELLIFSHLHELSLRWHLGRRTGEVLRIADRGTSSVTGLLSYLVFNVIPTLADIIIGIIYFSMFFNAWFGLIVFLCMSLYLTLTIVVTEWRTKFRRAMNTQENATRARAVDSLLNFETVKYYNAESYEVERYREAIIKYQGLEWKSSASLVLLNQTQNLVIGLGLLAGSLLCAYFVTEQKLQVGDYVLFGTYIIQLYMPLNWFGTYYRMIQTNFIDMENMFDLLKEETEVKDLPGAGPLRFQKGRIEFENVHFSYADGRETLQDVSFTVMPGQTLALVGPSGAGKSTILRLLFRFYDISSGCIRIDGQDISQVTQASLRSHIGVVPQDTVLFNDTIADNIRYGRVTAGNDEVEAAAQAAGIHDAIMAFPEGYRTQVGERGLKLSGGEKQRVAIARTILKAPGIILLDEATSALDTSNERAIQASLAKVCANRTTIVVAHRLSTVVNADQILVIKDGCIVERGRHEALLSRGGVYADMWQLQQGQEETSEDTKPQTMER", "experiment": "blockers of ABCB6-driven porphyrin uptake – K562-ABCB6 cells, flow cytometry, validation set, pilot screen (AID 588550;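 active = inhibition above the screen-wide mean plus 3 SD, about 51%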)", "details": "K562-ABCB6 porphyrin accumulation, 1 h, at 10 µM, stronger effect = higher value"}, "[20]": {"experiment": "AML differentiation inducers, ER-HoxA9 marrow cells – cell-based, GFP/MAC1 double positive, flow cytometry, validation set, primary screen (AID 588685;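 active = differentiation response of at least 50%, scaled between solvent and reference control, from cells with both markers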;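 note: compound exposure lasts four days before antibody staining and flow analysis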)", "details": "stronger effect = higher value"}, "[21]": {"details": "measured here: daughter cell gate"}, "[22]": {"details": "measured here: mother cell gate"}, "[23]": {"details": "measured here: daughter cell gate response"}, "[24]": {"details": "measured here: mother cell gate response"}}, "note": "Inconclusive results are not listed. The source made the active and inactive calls.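 Rule for the calls, unless noted: active = GFP response above 150% of the DMSO level; inconclusive = fewer than 70 events counted for a yeast strain; inactive = the rest.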", "data": [{"smiles": "O=C1NC(=O)N(CCc2ccc(F)cc2)C(=O)/C1=C/c1cccs1", "values": [{"measurement": "GFP response vs DMSO", "setting": "[1]", "result": "97% (inactive)"}, {"measurement": "GFP response vs DMSO", "setting": "[1]; [21]", "result": 95, "unit": "%"}, {"measurement": "GFP response vs DMSO", "setting": "[1]; [22]", "result": 94.1, "unit": "%"}, {"measurement": "GFP response relative to DMSO", "setting": "[2]", "result": "152% (active)"}, {"measurement": "GFP response relative to DMSO", "setting": "[2]; [23]", "result": 142, "unit": "%"}, {"measurement": "GFP response relative to DMSO", "setting": "[2]; [24]", "result": 155, "unit": "%"}, {"measurement": "GFP response, % of DMSO", "setting": "[3]", "result": "81% (inactive)"}, {"measurement": "GFP response, % of DMSO", "setting": "[3]; [21]", "result": 85.7, "unit": "%"}, {"measurement": "GFP response, % of DMSO", "setting": "[3]; [22]", "result": 72.8, "unit": "%"}]}, {"smiles": "CN1C(=O)C(=Cc2ccc(Sc3ccccc3)o2)C(=O)N(C)C1=S", "values": [{"measurement": "GFP response vs DMSO", "setting": "[1]", "result": "98.2% (inactive)"}, {"measurement": "GFP response vs DMSO", "setting": "[1]; [21]", "result": 94.4, "unit": "%"}, {"measurement": "GFP response vs DMSO", "setting": "[1]; [22]", "result": 91.3, "unit": "%"}, {"measurement": "GFP response relative to DMSO", "setting": "[2]", "result": "126% (inactive)"}, {"measurement": "GFP response relative to DMSO", "setting": "[2]; [23]", "result": 114, "unit": "%"}, {"measurement": "GFP response relative to DMSO", "setting": "[2]; [24]", "result": 130, "unit": "%"}, {"measurement": "GFP response, % of DMSO", "setting": "[3]", "result": "99.3% (inactive)"}, {"measurement": "GFP response, % of DMSO", "setting": "[3]; [21]", "result": 117, "unit": "%"}, {"measurement": "GFP response, % of DMSO", "setting": "[3]; [22]", "result": 84, "unit": "%"}]}, {"smiles": "Nc1ccc2ccc3cccc[n+]3c2c1", "values": [{"measurement": "GFP response vs DMSO", "setting": "[1]", "result": "111% (inactive)"}, {"measurement": "GFP response vs DMSO", "setting": "[1]; [21]", "result": 110, "unit": "%"}, {"measurement": "GFP response vs DMSO", "setting": "[1]; [22]", "result": 110, "unit": "%"}, {"measurement": "GFP response relative to DMSO", "setting": "[2]", "result": "181% (active)"}, {"measurement": "GFP response relative to DMSO", "setting": "[2]; [23]", "result": 185, "unit": "%"}, {"measurement": "GFP response relative to DMSO", "setting": "[2]; [24]", "result": 178, "unit": "%"}, {"measurement": "GFP response, % of DMSO", "setting": "[3]", "result": "199% (active)"}, {"measurement": "GFP response, % of DMSO", "setting": "[3]; [21]", "result": 204, "unit": "%"}, {"measurement": "GFP response, % of DMSO", "setting": "[3]; [22]", "result": 196, "unit": "%"}]}, {"smiles": "O=C1C=Cc2ccccc2C1=O", "values": [{"measurement": "percent of DMSO control GFP", "setting": "[4]", "result": "102% (inactive)"}, {"measurement": "GFP response vs DMSO", "setting": "[5]", "result": "116% (inactive)"}, {"measurement": "percent response of DMSO control", "setting": "[6]", "result": "116% (inactive)"}, {"measurement": "GFP response vs DMSO", "setting": "[7]", "result": "89.1% (inactive)"}, {"measurement": "double positive events", "setting": "[8]", "result": 43.3, "unit": "%"}, {"measurement": "vesicle binding response", "setting": "[8]", "result": "71.6% (active)"}, {"measurement": "inhibition", "setting": "[9]", "result": "-65.3% (inactive)"}, {"measurement": "superoxide response (% of plate)", "setting": "[10]", "result": "129% (inactive)"}, {"measurement": "aptamer binding inhibition", "setting": "[11]", "result": "2% (inactive)"}, {"measurement": "inhibition", "setting": "[12]", "result": "8% (inactive)"}, {"measurement": "response", "setting": "[13]", "result": "1.9% (inactive)"}, {"measurement": "binding (% of control)", "setting": "[14]", "result": "109% (inactive)"}, {"measurement": "inhibition", "setting": "[15]", "result": "-1.2% (inactive)"}, {"measurement": "inhibition", "setting": "[16]", "result": "1.7% (inactive)"}, {"measurement": "inhibition", "setting": "[17]", "result": "1.9% (inactive)"}, {"measurement": "efflux inhibition (fraction of control)", "setting": "[18]", "result": "-0.09 (inactive)"}, {"measurement": "inhibition", "setting": "[19]", "result": "7% (inactive)"}, {"measurement": "differentiation response", "setting": "[20]", "result": "5.73% (inactive)"}]}, {"smiles": "CCN1C(=O)NC(=O)/C(=C\\c2cn(CC(=O)N3CCCC3)c3ccccc23)C1=O", "values": [{"measurement": "GFP response vs DMSO", "setting": "[1]", "result": "97.3% (inactive)"}, {"measurement": "GFP response vs DMSO", "setting": "[1]; [21]", "result": 97.3, "unit": "%"}, {"measurement": "GFP response vs DMSO", "setting": "[1]; [22]", "result": 96.9, "unit": "%"}, {"measurement": "GFP response relative to DMSO", "setting": "[2]", "result": "102% (inactive)"}, {"measurement": "GFP response relative to DMSO", "setting": "[2]; [23]", "result": 102, "unit": "%"}, {"measurement": "GFP response relative to DMSO", "setting": "[2]; [24]", "result": 102, "unit": "%"}, {"measurement": "GFP response, % of DMSO", "setting": "[3]", "result": "100% (inactive)"}, {"measurement": "GFP response, % of DMSO", "setting": "[3]; [21]", "result": 101, "unit": "%"}, {"measurement": "GFP response, % of DMSO", "setting": "[3]; [22]", "result": 100, "unit": "%"}]}, {"smiles": "Cc1ccc(N2C(=O)NC(=O)/C(=C\\c3cn(CC(=O)O)c4ccccc34)C2=O)cc1", "values": [{"measurement": "GFP response vs DMSO", "setting": "[1]", "result": "100% (inactive)"}, {"measurement": "GFP response vs DMSO", "setting": "[1]; [21]", "result": 100, "unit": "%"}, {"measurement": "GFP response vs DMSO", "setting": "[1]; [22]", "result": 101, "unit": "%"}, {"measurement": "GFP response relative to DMSO", "setting": "[2]", "result": "102% (inactive)"}, {"measurement": "GFP response relative to DMSO", "setting": "[2]; [23]", "result": 102, "unit": "%"}, {"measurement": "GFP response relative to DMSO", "setting": "[2]; [24]", "result": 104, "unit": "%"}, {"measurement": "GFP response, % of DMSO", "setting": "[3]", "result": "96.5% (inactive)"}, {"measurement": "GFP response, % of DMSO", "setting": "[3]; [21]", "result": 94.8, "unit": "%"}, {"measurement": "GFP response, % of DMSO", "setting": "[3]; [22]", "result": 96.6, "unit": "%"}]}]}
